Reference: PubChem BioAssay (NCI)
Compounds without any hit were thinned out: in the full panel of roughly 83,000, 20% have a hit.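 Testing used 96-well plates and a 48-hour single-concentration exposure. Example: -40 means 40% of the starting cells died.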 Values without a mark were called inactive. Active and inactive are the calls of the source. The calls were made as follows: active = growth percent below 10; inactive = the rest.

The compounds below were run on HL-60(TB) leukemia (assay: NCI-60 one-dose screen, 48 h (100 = growth as untreated, 0 = no growth, -100 = all killed)). Details: 10 µM unless noted.

| SMILES | growth |
| --- | --- |
| O=c1c2c3c(sc2n2c(-c4cn(-c5ccccc5)nc4-c4ccc(Cl)cc4)nnc2n1Cc1ccccc1)CCCC3 | 102% |
| O=C(CNc1nc(-c2ccc(Cl)cc2)cs1)Nc1ccc(-c2nc3ccccc3s2)cc1 | 99.3% |
| O=C(N/N=C/C=C/c1ccc([N+](=O)[O-])o1)c1cc2ccccc2cc1O | 3.51% (active) |
| COc1cc(-c2nn(C(=O)NCCN3CCN(C)CC3)cc2-c2ccncc2)ccc1Cl | 93.2% |
| CC(=O)O[C@H]1C[C@@]2(C)[C@@H](C[C@@H](O)[C@H]3[C@@]4(C)CC[C@H](N5CCCC5)[C@@H](C)[C@@H]4CC[C@@]32C)/C1=C(\CCC=C(C)C)C(=O)O | -74.3% (active) |
| C=C1C(=O)O[C@H]2[C@H]1CCC(/C=N/c1ncc(Br)cc1N)=C\CC[C@@]1(C)O[C@@H]21 | -21.4% (active) |
| NNc1nc(-c2cccnc2)nc2c1sc(=S)n2-c1ccccc1 | 77.1% |
| O=C(O[C@@H]1Cc2c(O)cc(O)cc2O[C@@H]1c1cc(O)c(O)c(O)c1)c1cc(O)c2c(c1)OCO2 | 91.1% |
| COc1cccc(NC(=O)OC(C)C)c1 | 72.7% |
| CN1CCC(CNc2ccc3ncc(-c4cccc(OC(F)(F)F)c4)n3n2)CC1 | -37.1% (active) |
| COc1cccc(C(=O)NCCNc2cc(-c3cn(-c4ccccc4)nc3-c3cccc(OC)c3)ccn2)c1 | 41.5% |
| O=C1c2cccc3cccc(c23)C(=O)N1Nc1nc(N2CCOCC2)nc(N2CCN(c3ccccc3)CC2)n1 | 56.3% |
| Cn1cc(-c2nonc2-c2c[nH]c3ccccc23)c2ccccc21 | 1.04% (active) |
| COc1cc2nc(NC3CCCC3)nc(NC3CCN(C(C)C)CC3)c2cc1OC | 88.7% |
| O=C(Cc1nc2ccc([N+](=O)[O-])cc2nc1CC(=O)c1cccnc1)c1cccnc1 | 67.5% |
| O=C(COc1ccc(/C=C2\Cc3ccc(Cl)cc3C2=O)cc1)Nc1nccs1 | 67.3% |
| CCc1ccc(CCN2C(=O)c3ccccc3C2=O)nc1 | 120% |
| CC(C)C[C@@H](NC(=O)[C@@H](Cc1ccccc1)NC(=O)c1cnccn1)B1O[C@H]2[C@H](O)[C@@H](C(=O)NCCCC[C@@H]3NC(=O)[C@@H](Cc4ccccc4)NC(=O)[C@H](CC(=O)O)NC(=O)CNC(=O)[C@H](CCCN=C(N)N)NC3=O)O[C@@H](CN)[C@H]2O1 | -1.86% (active) |
| O=c1ccc2nc(C(F)(F)F)nn(-c3ccccc3)c-2c1 | -36.6% (active) |
| Cc1cn([C@]2(CF)O[C@H](CO)C2C)c(=O)[nH]c1=O (stereo not given in full) | 105% |

| SMILES | growth |
| --- | --- |
| Cc1nc(N)nc(SCc2ccccc2)c1Br | 53.2% |
| O=C(CCc1nnco1)c1nc2ccc([N+](=O)[O-])cc2[nH]1 | 120% |
| Brc1ccc2[nH]cc(-c3nc(-c4c[nH]c5ccncc45)cs3)c2c1 | -55.4% (active) |
| CCC(=O)Nc1cc2c(cc1Cl)-c1ccccc1C2 | 39.4% |
| O=P([O-])(O)OP(=O)([O-])O.[NH-][C@H]1CCCC[C@@H]1[NH-].[OH-].[OH-].[Pt+4] | 111% |
| CN(C)c1ccc2cc(-c3ccccc3F)c(N)nc2c1 | 5.36% (active) |
| Cc1cc(O)ccc1C1=NN(c2ccc(S(C)(=O)=O)cc2)C(=O)CC1 | 52.6% |
| O=C(COc1ccc(Cl)cc1Cl)Oc1coc(CSc2nc3ccccc3s2)cc1=O | 100% |
| COc1ccc(/C=C/C(=O)Nc2ccc(-c3nc4ccc(OC)cc4s3)cc2)cc1 | 99.3% |
| COc1cc(NS(=O)(=O)c2ccc(N)cc2)ncn1 | 105% |
| COc1ccc(-c2cc(-c3ccc(Nc4nc(Nc5ccccc5)nc(Nc5ccc(Cl)cc5)n4)cc3)nc(N)c2C#N)cc1 | 33.1% |
| S=C1N(c2ccccc2)CN(C2CCCCC2)CN1c1ccccc1 | 96.1% |
| Oc1ccc(-c2nn(-c3ccccc3)cc2-c2nc3ccccc3s2)cc1 | 104% |
| O=C1NC(=O)/C(=C/c2c(-c3ccccc3)nc3sc(COc4ccccc4)nn23)S1 | 91.1% |
| CCn1nc(C#Cc2c(C)ccc3c(Nc4ccc(Cl)cc4)nccc23)c2c(N)ncnc21 | -16% (active) |
| CN1CCN(C(=O)[C@]23CCC(C)(C)C[C@H]2C2=CC[C@@H]4[C@@]5(C)C/C(=C/c6ccncc6)C(=O)C(C)(C)[C@@H]5CC[C@@]4(C)[C@]2(C)CC3)CC1 | -41.7% (active) |
| CSc1nsc(N)n1 | 105% |
| CCCCC[C@H]1C/C=C2/C(=O)C=C[C@@H]2C/C=C\CCCC(=O)O[C@@H](CCCCC)C/C=C2/C(=O)C=C[C@@H]2C/C=C\CCCC(=O)O1 | -47.6% (active) |
| O=C(NOC[C@H](O)CO)c1ccc(F)c(F)c1Nc1ccc(I)cc1F | 6.7% (active) |
| COc1cc2nc(N3CCCC3)nc(Nc3ccccc3)c2cc1OC | -53.9% (active) |
